Marburg entry inh: blocks Marburg virus binding to or entry into cells; Marburg virus pseudotyped entry inhibition, cell reporter; Potency, µM (top dose mostly 37.8 µM), hits mostly inhibitors; 300,000 tested, 1.8% active; AID 540276; calls by dose curve; tested in HEK293 cells
Lassa entry inh: inhibitors of Lassa virus binding or cell entry; Lassa virus pseudotype entry inhibition, cell reporter; Potency, µM (highest dose often 37.9 µM), most hits filed as inhibitors; 300,000 tested, 1.2% active; AID 540256; calls by dose curve; tested in HEK293 cells; also: nearly all actives have a fitted effect of over 50% in size
Cycloheximide cs: counter-screen for Shiga toxin inhibitors: cycloheximide protein synthesis inhibition. cell reporter, cycloheximide protein synthesis inhibition counterscreen. max response, %. 300,000 tested, 12% active; in the data active = max response mostly above about 13%, no sharp cut-off; inactive = mostly below about 14%; also: read at 38.3 µM for the half of the compounds with a filed dose
AMA1-RON2 inh: inhibitors of Plasmodium falciparum AMA1-RON2 interaction; AlphaScreen AMA1-biotinylated RON2 peptide binding; AID 720542; 360,000 tested, 0.2% active; Potency, µM (top dose mostly 58.2 µM), usual class: inhibitors; active = well fitted inhibition curve with a large enough effect; inconclusive = small, poorly fitted or top-dose-only effect; inactive = no such curve, though single readings can be large or run the other way; also: nearly all actives have a fitted effect of over 45% in size
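AMA1 (3D7) with his tag at 25 nM final met compounds first, then biotinylated RON2 peptide at 25 nM; detection used donor plus acceptor beads, 10 µg/mL apiece, read by AlphaScreen after 30 min at room temperature.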
Shiga inhibitor: Shiga toxin inhibition. 290,000 tested, 9.2% active. Vero cells, Shiga toxin protein synthesis inhibition reporter. inhibition, % at 38.7 µM; in the data active = inhibition mostly above about 28%, no sharp cut-off; inactive = mostly below about 43%
A number is an active result; – = inactive; ? = inconclusive; · = no result shown; [ ] = another dose, or the depositor's remark. Many of the other results were omitted from the sample, so hits are more common in it than they were.

SMILES	Marburg entry inh	Lassa entry inh	Cycloheximide cs	AMA1-RON2 inh	Shiga inhibitor
COc1cccc(-c2c(-c3cc(OC)cc(OC)c3)n(C)c3ccc(-c4cccc5[nH]ccc45)cc23)c1	–	·	·	–	·
O=C(CSc1nnc(-c2ccc3c(c2)OCCO3)o1)N1CCCC1	?	?	43.9	–	–
COc1cccc(Nc2nc(C)nc3c2oc2ccccc23)c1	?	–	–	–	–
CCn1c(SCC(=O)Nc2ccc(-c3nc4ccc(C)cc4s3)cc2)nnc1-c1ccccc1	–	–	33.9	·	58.9
CCc1ccc(OCCNC(=O)c2cccs2)cc1	–	–	40.5	–	53.0
CC1CCN(Cc2nc(Cl)c3c4c(sc3n2)CCC4)CC1	·	·	25	–	–
CON(C)C(=O)C[C@@H]1C[C@H](OC(=O)c2ccc([N+](=O)[O-])cc2)CN1C(=O)OC(C)(C)C	·	·	·	–	·
Cc1ccc(N2CC(NC(=O)c3ccc4c(c3)OCO4)CC2=O)cc1 (stereo not given)	·	–	·	·	·
NC(=O)c1ccccc1NC(=S)NC(=O)c1ccc(Br)o1	–	–	35	–	56
CCOC(=O)CCNC(=O)Nc1ccc2nc(C)n(Cc3ccc(Cl)cc3)c(=O)c2c1	–	–	–	–	–
COc1ccc(C(=O)Nc2ccc3nc(N4CCOCC4)sc3c2)cc1OC	·	·	·	–	·
O=C(CNC(=O)N1CC(=O)Nc2ccccc21)NCc1ccccc1	·	·	–	–	–
CCN(CC)C(=O)c1nc[nH]c1C(=O)N1CCc2ccccc2C1	·	·	·	–	·
CC1=CC(C)(C)N=C(Nc2ccc(C)cc2)S1	?	–	50	–	–
O=C(O)CCCCCCCCCCCNC(=O)NC12CC3CC(CC(C3)C1)C2	·	·	·	–	·
Cc1ccc(NC(=O)C(=O)NN=C2CCCC2)cc1C	?	–	10	–	–
CC1(c2ccccc2)NC(=O)N(CC(=O)Nc2ccccc2C(=O)N2CCCCC2)C1=O (stereo not given)	–	–	·	–	·
CCOC(=O)Cc1c(C)nc2c(C#N)c[nH]n2c1=O	–	–	–	–	–
COc1ccc(/C=N/NC(=O)c2cccc(Br)c2)cc1CN1CCOCC1	–	–	19	–	–
CC(C)N1CCC(C)(C(=O)Nc2cccc3c2CCCC3)C1 (stereo not given)	·	·	·	–	·
CCc1ccc(NC(=O)CSc2nc3ccccc3nc2N2CCCCC2)cc1	·	·	22	–	–
Clc1ccc2sc(C3CCNCC3)nc2c1	?	?	36	–	56
CCn1c(SCc2ccc(C#N)cc2)nnc1-c1ccc(S(=O)(=O)N2CCCCC2)cc1	–	?	–	–	–
O=c1oc(/C=C/c2ccc([N+](=O)[O-])s2)nc2ccccc12	·	·	11.7	–	–
O=C(NCCn1cc(SCC(=O)N2CCOCC2)c2ccccc21)c1ccccc1	·	·	19	–	37
SMILES	Marburg entry inh	Lassa entry inh	Cycloheximide cs	AMA1-RON2 inh	Shiga inhibitor
CC(=O)c1ccc(NC(=S)NCCc2cccc(Cl)c2)cc1	?	?	27.0	–	77.7
Cc1cccc(-n2ncc3c(NC4CCCC4)ncnc32)c1	·	–	·	·	·
CC(=O)Nc1ccc(/C=N/NC(=S)NC(C)C)cc1	–	?	–	–	–
O=C(C[C@@H]1C/C=C\CCC(=O)O[C@H](c2ccccc2)CNC1=O)N[C@H](CO)Cc1ccccc1	·	·	·	–	·
COc1cc(/C=C2\COC/C(=C\c3cc(OC)c(OC)c(OC)c3)C2=O)cc(OC)c1OC	?	?	28	–	44
NS(=O)(=O)c1ccc(NC(=O)c2ccc(COc3ccccc3)o2)cc1	–	–	–	–	–
CCn1nnnc1SCC(=O)N1CCc2ccccc21	?	?	·	–	·
CN(C)C(=O)Oc1ccc(-c2cn3cc(Cl)ccc3n2)cc1	?	?	50	–	55
CCOC(=O)N1CCN(S(=O)(=O)c2ccc(C(=O)N(CCCN(C)C)c3nc4ccc(CC)cc4s3)cc2)CC1	?	–	17	–	–
O=C(NNC(=O)[C@@H]1CCCC[C@@H]1C(=O)O)Nc1ccccc1	–	?	15	–	65
CCc1nnc(NC(=O)CSc2ncc(-c3ccccc3)n2C)s1	?	–	54	–	102
O=C(Cn1nnc(-c2ccc(Cl)cc2)n1)NC(=O)NC1CCCC1	·	·	·	–	·
CCOC(=O)/C(=N\Nc1ccccc1)N1CC1	–	–	19.4	–	–
CCOc1ccccc1CNC(=O)Cn1nc(C)c2nn(-c3ccc(Cl)cc3)c(C)c2c1=O	·	–	·	·	·
COc1ccccc1NC(=O)CN1CCN(CC(=O)Nc2ccc(OCc3ccccc3)cc2)CC1	?	11µM	20	–	–
CN(C)CCN(C(=O)c1ccc(S(=O)(=O)N2CCc3ccccc32)cc1)c1nc2ccc(F)cc2s1	?	–	–	–	79
COc1ccc(C(=O)Oc2c(C)occc2=O)cc1OC	–	–	–	–	–
CC(C)CNc1ncnc2c1ncn2[C@H]1CN(Cc2ccc(C(=O)O)cc2)C[C@@H](CO)O1	·	·	·	–	·
Cc1cc(C(F)(F)F)c(C#N)c(N2CCOCC2)n1	?	–	–	–	–
CCc1ccc(OCC(=O)Nc2ncn[nH]2)cc1	·	·	25	–	58
CN(C)CCCNS(=O)(=O)c1ccc(NC2CCCCCC2)c([N+](=O)[O-])c1	?	–	–	–	–
C/C(=N\NC(=O)c1ccc(C)cc1C)c1ccc2c(c1)Nc1ccccc1S2	–	?	30	–	40
CC(C)[C@H](NC(=O)c1ccccc1F)C(=O)OCC(=O)Nc1sccc1C(N)=O	·	·	·	–	·
O=C(Nc1cccc(F)c1)N1CC=C(c2ccc(Cl)cc2)CC1	–	–	46	–	75
S=C(N/N=C/c1ccc2ncccc2c1)Nc1ccccc1	·	·	35	–	66
SMILES	Marburg entry inh	Lassa entry inh	Cycloheximide cs	AMA1-RON2 inh	Shiga inhibitor
O=C(Nc1ncccn1)C12CC3CC(CC(C3)C1)C2	–	–	–	–	–
Fc1ccc(CNc2nc(-c3ccco3)cc(C(F)(F)F)n2)cc1	9.2µM	–	–	–	–
Cc1occc1-c1nnc(SCC(=O)Nc2ccc3c(c2)OCO3)n1CC1CCCO1 (stereo not given)	–	–	–	–	–
CCN(CC)c1ccc(/C=N/NC(=O)c2ccc([N+](=O)[O-])cc2)cc1	·	·	–	–	–
Cc1ccc(OCCn2cc(/C(N)=N/O)c3ccccc32)cc1C	–	–	–	–	–
O=C(NCc1cccnc1)c1ccc([N+](=O)[O-])o1	·	·	31	–	–
CN(C)CCCNc1c2ccccc2nc2ccccc12	5.62µM	?	–	–	–
Cc1ccc(S(=O)(=O)NCc2cc(=O)n(C)c(=O)n2C)cc1C	·	·	–	–	–
CCCCCN(C(=O)CCC(=O)OC(C)C(=O)Nc1ccccc1C)c1c(N)n(CCCC)c(=O)[nH]c1=O (stereo not given)	·	·	·	–	·
CCCCC(CC)CNC(=O)CN(C)S(=O)(=O)c1cccc2nsnc12 (stereo not given)	–	–	–	–	52.6
CN(C)c1ccc(-c2nc3cnccn3c2Nc2cccc(C(F)(F)F)c2)cc1	–	–	·	·	·
COc1cc(NC2c3ccccc3C(=O)N2c2ccc(C)cn2)cc(OC)c1OC (stereo not given)	–	–	48	–	118
O=C1C=C(NCCN2CCOCC2)C(=O)c2cnccc21	2.9µM	?	–	·	–

Screening results deposited in PubChem BioAssay by National Center for Advancing Translational Sciences (NCATS).
